Test results published in ChEMBL document CHEMBL3988442, “University of Dundee, Small-Polar-MMV Screening Library” (2021).

Experiments:
[1] = target: T1, Aspartate--tRNA(Asp/Asn) ligase (Mycobacterium tuberculosis (strain ATCC 25618 / H37Rv)) (UniProt P9WFW3); assay: Assay for Asp RNA synthetase-1 from Mycobacterium tuberculosis; format: functional; parameters: scale not given: direction of the effect not stated beside the values; conditions: 30 µM; further: in the data most compounds retested in dose-response had high values
T1 sequence (whole entry): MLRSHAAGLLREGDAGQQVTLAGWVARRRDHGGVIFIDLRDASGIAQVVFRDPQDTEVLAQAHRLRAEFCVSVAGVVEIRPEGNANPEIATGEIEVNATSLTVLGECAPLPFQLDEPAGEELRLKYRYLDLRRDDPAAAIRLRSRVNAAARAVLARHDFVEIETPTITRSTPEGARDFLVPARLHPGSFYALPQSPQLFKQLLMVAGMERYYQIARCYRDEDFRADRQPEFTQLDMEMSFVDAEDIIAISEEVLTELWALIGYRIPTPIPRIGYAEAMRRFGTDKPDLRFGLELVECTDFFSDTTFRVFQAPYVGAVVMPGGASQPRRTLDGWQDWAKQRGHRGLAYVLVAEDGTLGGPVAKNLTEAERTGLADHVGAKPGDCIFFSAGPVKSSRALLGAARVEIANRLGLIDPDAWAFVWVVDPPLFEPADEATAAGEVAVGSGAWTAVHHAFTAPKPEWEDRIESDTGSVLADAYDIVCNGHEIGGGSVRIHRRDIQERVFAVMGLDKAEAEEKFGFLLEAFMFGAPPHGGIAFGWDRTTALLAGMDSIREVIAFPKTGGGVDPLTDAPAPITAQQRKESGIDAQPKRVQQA

[2] = target: Shiga toxin 2 (Escherichia coli O157:H7) (UniProt P09385+P09386); assay: E. coli 0.157:H7 Shiga Toxin SOP - stx2 screening assay; format: functional; parameters: scale not given: direction of the effect not stated beside the values; conditions: 30 µM

**Q.** Which results are given for Cc1cc(C(=O)NCc2ccccn2)no1?
**A.** Percent Effect [1]: -4.62%; Percent Effect [2]: -0.424%

**Q.** How did the Percent Effect [1] turn out when Cc1cc(CN2CCCC2c2c(C)nn(C)c2Cl)no1 (stereo unspecified) was run?
**A.** -1.57%

**Q.** And the Percent Effect [2]?
**A.** 8.59%

**Q.** What does the source list for CN1CCC(NC(=O)NCc2csc(Br)c2)CC1?
**A.** Percent Effect [1]: 6.12%; Percent Effect [2]: 6.77%

**Q.** c1ccc(-n2cc(CN3CCCC(Cn4cncn4)C3)nn2)cc1 (stereo unspecified) was tested. Which Percent Effect [1] did it give?
**A.** -9.82%

**Q.** And the Percent Effect [2]?
**A.** -48.9%

**Q.** What does the source list for Cc1nc(CSCCC(=O)NCc2cccnc2N(C)C)cs1?
**A.** Percent Effect [1]: 1.66%; Percent Effect [2]: -9.97%

**Q.** Which results are given for CC(C)c1noc(CCCC(=O)NC2CCS(=O)(=O)C2)n1 (stereo unspecified)?
**A.** Percent Effect [1]: 0.955%; Percent Effect [2]: -17.4%

**Q.** What does the source list for CCC1CCCCN1C(=O)c1ccc2[nH]nnc2c1 (stereo unspecified)?
**A.** Percent Effect [1]: 6.94%; Percent Effect [2]: -3.51%

**Q.** Which Percent Effect [1] does the source give for O=C(NCC(O)c1ccc(F)c(F)c1)c1cccnc1O (stereo unspecified) here?
**A.** 2.78%

**Q.** And the Percent Effect [2]?
**A.** -4.45%

**Q.** For Clc1ccc(OCCCN2CCN(c3cnccn3)CC2)cc1, which Percent Effect [1] is on record?
**A.** 1.06%

**Q.** What about the Percent Effect [2] of the same compound?
**A.** -6.97%

**Q.** For CNS(=O)(=O)c1ccc(C(=O)NC2CCc3nc(C)cn3C2)o1 (stereo unspecified), which Percent Effect [1] is on record?
**A.** -6.5%

**Q.** What about the Percent Effect [2] of the same compound?
**A.** 17.4%

**Q.** For CC(=O)N1CCCN(C(=O)NCc2ccccn2)CC1, which Percent Effect [1] is on record?
**A.** 3.93%

**Q.** And the Percent Effect [2]?
**A.** 16.9%

**Q.** With CCc1n[nH]c(C2CN(CC(=O)NCCc3ccsc3)CCO2)n1 (stereo unspecified) as the compound, how does the Percent Effect [1] read?
**A.** -5.2%

**Q.** What about the Percent Effect [2] of the same compound?
**A.** -20.2%

**Q.** With COCC(=O)N(C)Cc1cccc(Cl)c1 as the compound, how does the Percent Effect [1] read?
**A.** -0.779%

**Q.** And the Percent Effect [2]?
**A.** -8.03%

**Q.** Which results are given for CN1CCN(C(=O)c2cncc(CC3CCCN(C)C3)c2)CC1 (stereo unspecified)?
**A.** Percent Effect [1]: -1.68%; Percent Effect [2]: -19.2%

**Q.** For CN(C)c1cc(C(=O)NCCc2n[nH]c(=O)[nH]2)ccn1, which Percent Effect [1] is on record?
**A.** 0.719%

**Q.** What about the Percent Effect [2] of the same compound?
**A.** -0.859%

**Q.** What does the source list for O=C1CC(c2ccc(F)c(F)c2)c2snc(C(=O)O)c2N1 (stereo unspecified)?
**A.** Percent Effect [1]: 3.57%; Percent Effect [2]: -5.34%

**Q.** Which Percent Effect [1] does the source give for CCOc1ncccc1CNC(=O)Nc1ccc(N(C)C)nc1 here?
**A.** 3.77%

**Q.** And the Percent Effect [2]?
**A.** -48.5%

**Q.** For CCc1nnc2n1CCN(CC(=O)Nc1sccc1C#N)C2, which Percent Effect [1] is on record?
**A.** -0.787%

**Q.** And the Percent Effect [2]?
**A.** 24.4%
